# Compound activity deposited in PubChem by National Center for Advancing Translational Sciences (NCATS).
# In the library only some 2.6% were active in any assay of this set; here they are far more common.
# GLP1R ag = agonists of human GLP-1 receptor; P43220; HEK293 GLP-1R CRE-luciferase, luminescence, 4-6 h; cells express a hypersensitive GLP-1R form; Potency, µM (series often up to 45.6 µM), hits mostly activators; actives 0.007% (n = 380,000); AID 624172
# Target sequence (P43220 whole entry, looked up): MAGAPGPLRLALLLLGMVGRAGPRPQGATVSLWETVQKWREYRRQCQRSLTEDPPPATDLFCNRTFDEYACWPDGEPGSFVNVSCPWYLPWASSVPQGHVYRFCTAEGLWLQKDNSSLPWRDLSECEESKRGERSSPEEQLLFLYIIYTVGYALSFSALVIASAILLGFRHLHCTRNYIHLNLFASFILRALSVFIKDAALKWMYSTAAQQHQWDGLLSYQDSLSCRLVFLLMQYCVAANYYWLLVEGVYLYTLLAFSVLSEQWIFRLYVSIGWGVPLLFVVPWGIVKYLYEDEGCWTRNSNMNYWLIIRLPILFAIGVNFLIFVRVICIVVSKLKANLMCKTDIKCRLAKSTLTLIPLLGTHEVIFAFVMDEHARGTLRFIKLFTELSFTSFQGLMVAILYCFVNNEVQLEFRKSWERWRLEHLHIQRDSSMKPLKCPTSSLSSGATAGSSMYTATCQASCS
# BRCA1 expr up = BRCA1 expression activation. MCF7-BRCA1-FFLuc reporter, luminescence, 48 h; response scale: scaled: vehicle 0%, 10 µM genistein 100%. Potency, µM (doses to about 46.1 µM), most hits filed as activators. actives 1.1% (n = 380,000); note: nearly all actives have a fitted effect of over 80% in size
#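 MCF7 cells carrying a BRCA1-firefly luciferase reporter (2000 cells/well, phenol-red free MEM) were attached for 2 h at 37 °C, then given compounds for 48 h. Luminescence was read 15 min after luciferase reagent; activity normalized to genistein (10 microM) and DMSO.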
# GLP-1R inv ag = inverse agonists of human GLP-1 receptor; P43220; HEK293 GLP-1R CRE-luciferase, luminescence, 24 h; GLP-1R form is constitutively active; Potency, µM (titrated, usually from 38.3 µM), usual class: inhibitors; actives 1.6% (n = 410,000); AID 624417; note: nearly all actives have a fitted effect of over 55% in size
#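 Cells are plated, allowed 12 hours at 37 deg C, then treated with compounds for 24 hr before luciferase detection reagent is added and luminescence is read after 12 min at room temperature. The HEK293 line carries constitutively active GLP-1R with a cAMP-responsive reporter.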
# GLP1R cytotox = cytotoxicity counter-screen for GLP-1 receptor inverse agonists; Potency, µM (highest dose often 38.3 µM), most hits filed as inhibitors; actives 0.13% (n = 410,000); HEK293 cAMP-luciferase reporter cells, luminescence, 24 h; AID 624418;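 note: loss of luciferase light is scored as toxicity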
#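 Luminescence readout: signal drop marks cytotoxicity. Plated cells grew 12 h at 37 °C, 5% CO2, received 23 nL compound for 24 h, then got luciferase reagent, read after 12 min at RT.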
# Numbers stand for hits; . = inactive; ? = inconclusive; / = not tested or not shown. Calls come from the whole dose curve; as a rule, active = well fitted curve in the direction sought with a large enough effect; inconclusive = small, poorly fitted or top-dose-only effect, or another doubt; inactive = no such curve, though single readings can be large; an effect the other way counts as inactive or inconclusive.
SMILES,GLP1R ag,BRCA1 expr up,GLP-1R inv ag,GLP1R cytotox
Cc1ccc(C)c(C(Nc2ccccc2)c2ccc3ccc(C)nc3c2O)c1 (centres undefined),/,/,5.6µM,.
CC(C)(C)NC(=O)C(CCc1ccccc1)n1c(=O)c(-c2cc3ccccc3[nH]2)nc2ccccc21 (centres undefined),/,/,?,.
O=C(CSc1nnc(CNC(=O)C23CC4CC(CC(C4)C2)C3)n1-c1ccc(F)cc1)Nc1ccc(F)cc1,.,.,?,.
O=C(CCl)N=c1sccn1Cc1ccc(Cl)cc1Cl,.,.,10µM,?
Cc1cc2nc(-c3ccc(SCc4ccccc4C#N)nc3)[nH]c2cc1C,.,.,?,?
COC(=O)c1ccc(CCc2cc(O)c(Br)cc2O)cc1,.,.,.,.
O=C(CSc1ncccn1)Nc1ccc2c(c1)CCC2,.,8.91µM,.,.
CCCOc1ccc(/C=N/Nc2cccc([N+](=O)[O-])c2)c(O)c1,.,.,4.47µM,?
O=C1c2ccccc2-c2onc3ccc(NCCCn4ccnc4)c1c23,.,.,.,13µM
COC(=O)CC1N(S(=O)(=O)c2ccc(C)cc2)c2ccccc2C1(C(=O)OC)C(=O)OC (centres undefined),/,/,.,.
O=C(Nc1ccc2nc3n(c(=O)c2c1)CCCC3)c1ccccc1F,.,?,.,.
CC(C)Oc1ccc(C(=O)N2CCC(c3nc4ccccc4o3)CC2)cc1,/,/,.,.
CCOC(=O)c1ccc(NS(=O)(=O)c2ccc(Br)s2)cc1,.,.,.,.
Cc1nn2c(=O)cc(COC(=O)c3ccccc3NC(=O)c3cccs3)nc2s1,/,/,.,.
COc1ccc2sc(-c3ccccc3OC)c(-c3ccc(OC)nc3)c2c1,.,.,?,.
CC(NC(=O)C(Cc1ccccc1)n1cccc1)c1ccccc1 (centres undefined),.,.,11µM,.
[O-][n+]1cccc2ncc3cscc3c21,.,.,.,.
COc1cccc(/C=C/c2nc3ccccc3nc2/C=C/c2cccc(OC)c2OC)c1OC,/,.,/,/
O=C(c1ccc(Br)c(S(=O)(=O)N2CCCCC2)c1)N1CCCCC1,.,.,.,.
Cc1c(Cl)cccc1NC(=O)C1CCCN(c2nnc(-n3c(C)ccc3C)s2)C1 (centres undefined),/,/,.,.
CCCSC1=NC2(CCN(C(=O)NC3CCCCC3)CC2)N=C1c1ccc(OC)cc1,/,/,?,.
[NH-]CCC([O-])=NC(Cc1cnc[nH]1)C(=O)[O-].[Zn+2] (centres undefined),.,/,/,/
CCOC(=O)c1sc(N)c(C(=O)OCC)c1C,?,.,.,.
O=C(Nc1cc(-c2ccccc2)nn1C1CCCCC1)c1ccc(Cl)cc1,.,.,10µM,.
CCOc1ccc(CN2CCC(C(=O)Nc3cccc(-c4ccn[nH]4)c3)CC2)cc1Cl,.,.,10µM,?
SMILES,GLP1R ag,BRCA1 expr up,GLP-1R inv ag,GLP1R cytotox
NS(=O)(=O)c1cccc(NC(=O)CCSc2ccccc2Cl)c1,.,10µM,.,.
COc1ccc(C2OC(=O)CC2C(=O)NCc2ccc(Cl)cc2)cc1OC (centres undefined),.,8.9µM,.,.
C[C@H](CO)N1C[C@H](C)[C@@H](CN(C)S(=O)(=O)c2ccc(F)cc2)Oc2ccc(NC(=O)Nc3ccc(C(F)(F)F)cc3)cc2C1=O,.,.,?,.
O=C(Nc1nnc([C@@H]2C[C@H](O)[C@@H](CO)O2)s1)c1ccccc1Cl,.,.,.,.
COc1ccc(CNC(=O)C2CCN(S(=O)(=O)c3ccc4c(c3)CCCN4C(C)=O)CC2)cc1,/,/,.,.
CN(C)CCCNC(=S)N1CCC(C(=O)c2ccc(Cl)cc2)CC1,.,.,2µM,.
CCCCNC(=O)CCn1c(=O)c2ccccc2n(Cc2cccc(Cl)c2)c1=O,.,.,.,.
Cc1ccc(C(=O)N(Cc2ccccc2)C(C)(C)C)cc1C,.,.,7.08µM,.
CC1CCC/C=C/C(=O)c2c(O)cc(O)cc2CC(=O)O1 (centres undefined),.,.,5µM,?
CC(C)n1c(Nc2ccccc2)nc2ccccc21,.,.,11.2µM,.
O=C(c1ccc(CS(=O)c2ccccc2Cl)o1)N1CCN(c2cccc(C(F)(F)F)c2)CC1 (centres undefined),/,/,?,.
O=C(Nc1nsc(-c2ccccc2)n1)c1ccc(F)cc1,.,11.2µM,.,.
CC(=O)c1cccc(NC(=O)Cc2noc3ccccc23)c1,/,/,.,.
Cc1ccc(NC(=O)c2c(-c3c(F)cccc3Cl)noc2C)cc1F,.,.,4µM,.
CC(C)C(NC(=O)C1CC(=O)N(Cc2ccccc2)C1)c1nc2ccccc2[nH]1 (centres undefined),.,.,.,.
Cc1ccc([N+](=O)[O-])cc1N=Nc1c(-c2ccc([N+](=O)[O-])cc2)[nH]n(C(N)=S)c1=O,.,.,?,?
CCOC(=O)c1sc(Nc2ccccc2Cl)nc1C,.,8.9µM,?,.
COc1ccc(N2CC(NC(=O)c3ccc4c(c3)OCO4)CC2=O)cc1OC (centres undefined),.,.,?,.
CCOc1ccc2ccccc2c1C(=O)N1CCN(c2ccccc2)CC1,.,.,7.9µM,?
COc1ccc2c(c1)/C(=C\c1cccc(/C=C3/C(=O)Nc4ccc(OC)cc43)n1)C(=O)N2,.,.,?,2.2µM
CCOC(=O)Cc1ccc(NC(=O)n2ncc3cc(Cl)ccc32)cc1,/,/,.,.
COc1ccc(C)cc1S(=O)(=O)N1CCOCC1,.,.,.,.
N=C1S/C(=C\c2ccco2)C(=O)N1c1nccs1,.,.,1µM,.
CC(NC(=O)CN(C)CC(=O)Nc1ccc(Cl)c(C(F)(F)F)c1)c1ccccc1 (centres undefined),.,.,10µM,.
Cc1cc(OCC(=O)Nc2ccccc2N2CCCC2)ccc1C(C)C,.,.,11µM,.
SMILES,GLP1R ag,BRCA1 expr up,GLP-1R inv ag,GLP1R cytotox
Cc1nn2c(-c3ccco3)ccnc2c1-c1ccc(Cl)cc1,.,.,.,.
CCOC(=O)C(c1ccccc1)C(Nc1ccc(F)cc1)c1ccccn1 (centres undefined),.,.,10µM,.
COC(=O)c1ccc2nc(-c3ccc(S(C)(=O)=O)cc3)cn2c1,.,.,.,.
Cc1cc2nc(-c3ccc(SCc4ccc(C(=O)O)cc4)nc3)[nH]c2cc1C,.,11µM,.,.
COc1cc2c(cc1OC)C(c1ccc(Cl)cc1)N(c1ccc(C)c(F)c1)C(=O)C2 (centres undefined),/,/,?,.
CC(=O)Nc1ccc(C(=O)COC(=O)c2c(C)noc2C)c(F)c1,.,.,.,.
c1cncc(CSc2ccc(-c3cccs3)nn2)c1,.,10µM,.,.
N/C(=N\OC(=O)c1ccccc1)c1ccncc1,.,.,.,.
Cc1c(C)n(CCCN(C)C)c2ncnc(Nc3ccccc3)c12,.,.,?,.
Cc1nc2c(O)c3c(c(O)c2nc1C)C1C=CC3CC1,.,.,?,5.62µM
CCOC(=O)N/N=C\c1ccc(OC/C=C/c2ccccc2)cc1,.,8.9µM,.,.
O=C1S/C(=C\c2cccs2)C(=O)N1c1ccc(O)cc1,.,11.2µM,.,.
CN1CCN(C(=O)c2cc(-c3ccccc3)on2)CC1,.,7.94µM,.,.
CC1CCCN(S(=O)(=O)c2ccc(NC(=O)c3nc(SC(C)C)ncc3Cl)cc2)C1 (centres undefined),/,/,.,.
